Assay outcomes (PubChem)
RMI-FANCM inh – blocks RMI1/RMI2 complex binding to FANCM MM2 peptide. FP signal (polarization) at 33 µM. hit rate 0.58% among 70,000. Fluorescence polarization, RMI core complex with F-MM2 peptide; stronger effect = lower value; in the data active means FP signal below about 40
* marks the source's active call; other numbers are inactive results; ! = not active in a repeat. Only a selection was taken, and hits are over-represented in it overall.

SMILES	RMI-FANCM inh
CCOC(=O)c1ccc2nonc2c1	57
O=C(NOCCc1ccccc1)Nc1ccc([N+](=O)[O-])cc1	60
O=[N+]([O-])c1ccc(C=Nc2ccc(Oc3ccc(Cl)cc3)cc2)s1	39
CCC(C(=O)Nc1cc(-c2cccs2)nn1-c1nc(C)c(C)c(=O)[nH]1)c1ccccc1 (stereo not drawn)	61
CCC(C)(C)C1CCc2oc3c(cc(NS(=O)(=O)c4cccc([N+](=O)[O-])c4)c4ccccc43)c2C1 (stereo not drawn)	32*!
O=C(/C=C/c1cccs1)Nc1nnc(-c2cc(Cl)sc2Cl)o1	67
COc1ccc(-n2ncc(C(=O)NCc3sccc3C)c2C)cc1	63
C=CCn1c(-c2ccccc2)csc1=Nc1ccc(C(C)=O)cc1	58
CSC(=NC#N)N=c1nc(SC)n(C)n1C	54
COc1ccc(C)cc1S(=O)(=O)Nc1ccc2c(c1)N(C(C)=O)CC2	65
O=C(O)c1ccccc1C(=O)N1CCN(C2c3ccccc3-c3ccccc32)CC1	32*
Fc1ccc2nc(Nc3nnc(-c4cccs4)o3)sc2c1	84
CS(=O)(=O)c1ccccc1C(=O)Nc1cccc2c1C(=O)NC2=O	51
Cc1c(Cl)ccc2sc(NC(=O)C3CCCN3S(C)(=O)=O)nc12 (stereo not drawn)	68
Clc1nc2c(Br)cccc2s1	56
O=c1c2cc(-c3cccs3)nn2ccn1Cc1nc(-c2ccccc2Cl)no1	91
O=C(COc1ccccc1F)NNC(=O)c1cccn(Cc2ccc(F)cc2)c1=O	60
Cc1ccc(OCCN2CCN(c3c4c(c(C#N)c5nc6ccccc6n35)CCCC4)CC2)cc1	62
COc1cccc(CSc2nc(CC(=O)NC3CC3)cc(=O)[nH]2)c1	54
COc1ncccc1C(=O)Nc1ccccc1Cl	52
CN1C(=O)c2cccc(N)c2C1=O	-41*
Cc1onc(-c2ccccc2Cl)c1C(=O)Nc1ccc2c(c1)COCO2	1*
CC(=O)N1CCc2c(sc(NC(=O)c3cc(=O)c4ccccc4o3)c2-c2nc3ccccc3s2)C1	-23
CCOC(=O)N1CCN(C(=O)CSc2ccc3nnc(-c4cccs4)n3n2)CC1	60
COc1ccccc1OCC(O)CNC(C)(C)C (stereo not drawn)	71
SMILES	RMI-FANCM inh
O=C1OC(=O)c2ccc(Br)c3cccc1c23	56
CN(C)CCCN1C(=O)C(=O)C(=C(O)c2ccc(Cl)cc2)C12C(=O)N(C)c1ccccc12 (stereo not drawn)	61
N#Cc1c(-c2ccc3c(c2)OCO3)nc(N2CCCCC2)[nH]c1=O	23*
Cc1nc2ccc(NC(=O)C(C)Oc3ccc4c(c3)OCO4)cc2c(=O)n1-c1ccccc1 (stereo not drawn)	64
N#Cc1c(N)sc2c1CCC2	50
CC(C)(C)c1ccc(NC(=O)CSc2nc3[nH]ncc3c(=O)n2-c2ccccc2)cc1	68
Cc1ccccc1C(=O)N/N=C\c1ccc(OC(=O)c2ccccc2)cc1	63
CC1=C(CCC(=O)O)c2cc3nc(cc4[nH]c(cc5[nH]c(cc1n2)c(C)c5C(C)O)c(C)c4C(C)O)C(C)=C3CCC(=O)O (stereo not drawn)	34*
O=S1(=O)CCC=C1Cl	57
N#C/C(=C\Nc1ccc(S(=O)(=O)N=C(N)N)cc1)c1nc(-c2ccc([N+](=O)[O-])cc2)cs1	104
CC(=O)N1CC(C)=C(C#N)C1O (stereo not drawn)	-1*
Cc1c(C(=O)OCc2ccc(F)cc2)nnn1-c1cccc(F)c1	64
COc1cc(O)c2c(c1)C(=O)c1cc(C)cc(O)c1C2=O	55
CS(=O)(=O)c1ccccc1C(=O)Nc1nc(-c2cc3ccccc3o2)cs1	50
CCCN1CCCc2cc(CCNS(C)(=O)=O)ccc21	24*
CCN1CCCc2cc(CCNC(=O)NC(C)(C)C)ccc21	65
O=C1c2cc(Cl)c(Cl)cc2C(=O)N1c1ccc(Oc2ccccc2)cc1	64
CCOc1ccc(C(=O)Nc2sc3c(c2-c2nc4ccccc4s2)CCN(C(C)C)C3)cc1	-31*
Cc1ccc(S(=O)(=O)N(C)C)cc1	56
COCCN1CCC(CNC(=O)c2ccco2)CC1	73
N#CCCSc1ccccc1N=Cc1cc(Cl)cc(Cl)c1O	33*
O=C(O)CCC(=O)Nc1ccccc1-c1nnc(-c2ccc(Cl)cc2)o1	55
Cc1nnc(NC2CCCC2)[nH]c1=O	53
O=C(O)c1cccc(Nc2nc3ccccc3nc2NS(=O)(=O)c2ccc(F)cc2)c1	58
S=c1[nH]nc2ccccn12	56
SMILES	RMI-FANCM inh
O=C1CC(c2ccccc2)Oc2ccc(F)cc21 (stereo not drawn)	60
CCOC(=O)c1ccc(N=Cc2ccccn2)cc1	51
Cc1csc(NC2CCCCC2)[n+]1C	55
CSc1ncc(C#N)c2nc(-c3ccc(N(C)C)cc3)nn12	-1*
COc1ccc(S(=O)(=O)NCc2ccco2)c(C)c1C	64
CSc1sc(C(=O)/C(C#N)=C/Nc2ccccc2Cl)c2c1C=CCC2	61
CCOC(=O)c1c(-c2ccccc2)oc2c1cc(NS(=O)(=O)c1ccc(C)cc1C)c1ccccc12	60
O=C(c1cnccn1)N1CCN(Cc2nc3ccccc3[nH]2)CC1	59
Cc1ccc(C(=O)Nc2sc3c(c2-c2nc4ccccc4s2)CCN(C(C)C)C3)c(C)c1	36
C=CCc1cccc(/C=N\Nc2nc(-c3ccc4ccccc4c3)cs2)c1O	14*
Cc1cccnc1NC(=O)C1CCCN(c2ccc(-c3cccs3)nn2)C1 (stereo not drawn)	61
COCCN1CCCc2ccc(NS(=O)(=O)c3ccc(F)cc3F)cc21	18*
N#Cc1ccc(-c2cccnc2)[nH]c1=O	58
O=C(Nc1ccc(S(=O)(=O)N2CCOCC2)cc1)c1ccc(Cl)cc1	55
CCN(CC)CCN(C(=O)c1ccc(S(=O)(=O)N(CC)c2ccccc2)cc1)c1nc2ccc(C)cc2s1	101
CCOC(=O)c1c(C)[nH]c(C(=O)CSc2ccc(Cl)cc2)c1C	71
COc1ccc(-c2csc(NC(=O)c3cccc(C(=O)Nc4nc(-c5ccc(OC)cc5OC)cs4)n3)n2)c(OC)c1	62
COC(=O)c1sccc1N/C=C(\C#N)C(=O)c1ccco1	59
CN(C)S(=O)(=O)c1ccc(C(=O)Nc2nc(-c3ccc(Cl)c(Cl)c3)cs2)cc1	61
O=C(O)CN1C(=O)CCC1=O	69
O=C(Nc1c(C(=O)Nc2ccc([N+](=O)[O-])cc2)oc2ccccc12)c1cc(Cl)ccc1Cl	60
CCCN1CCCc2cc(CCNC(=O)c3c(F)cccc3F)ccc21	59
CCn1nccc1C(=O)Nc1sc2c(c1-c1nc3ccccc3s1)CCC(C)C2 (stereo not drawn)	70
COC(=O)Cn1c(=NC(=O)c2ccc(Br)s2)sc2cc(F)ccc21	65
Oc1ccc(-c2[nH]ncc2Oc2ccccc2)c(O)c1O	31*
